Source: PubChem BioAssay
Compounds with a hit are over-represented: about 3% of the library has one in this group of screens.
CRE Fsk mod = CRE-bla signaling modulation under forskolin stimulation. CHO CRE-bla reporter (cAMP response element driving beta-lactamase), forskolin EC10, beta-lactamase ratio. Potency, µM (titrated, usually from 38.2 µM), without a hit: at the highest dose activity change, negative = inhibition, actives largely listed as activators. 2.5% of 71,000 active. AID 662; active = well fitted activation curve with a large enough effect in the signal ratio, with a control signal flat, not every such curve was filed as active; inconclusive = small, poorly fitted or top-dose-only effect, or effect the other way, or a change in a side signal; the % refers to the signal ratio; note: % of control where 0% means no effect
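Using CellSensor CRE-bla CHO cells in Opti-MEM with 0.5% dialyzed FBS, compounds were titrated with EC10 NKH 477 for 3 h at 37 °C. CCF4 ratio (460/530 nm) gave %Activity; AC50 derived.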
p53ts 39C kill = kills p53ts cells at the nonpermissive temperature. H1299-p53A138V viability at 39C, ATP luminescence, 24 h. Potency, µM (series often up to 46.1 µM), without a hit: top-dose activity change, negative = cell killing, actives largely listed as cytotoxic. 1.5% of 130,000 active. AID 902; note: % is set by controls: 0 for no effect and ±100 for the full control effect; nearly all actives have a fitted effect of over 55% in size
Imprint erasure = inducers of genomic imprint erasure in mouse ES cells. 0.02% of 110,000 active. Potency, µM (highest dose often 60.7 µM), without a hit: at the top dose activity change, positive = activation, actives largely listed as activators. mouse ES Peg3-LacZ reporter, beta-gal luminescence, 40 h. AID 1948
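Imprint erasure is scored as LacZ activity from the silenced maternal Peg3 allele in feeder-free female ES cells cultured 40 h with LIF. Luminescence is normalized to in-plate negative controls and fitted to the Hill equation.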
p53ts 32C kill = p53ts cell cytotoxicity, permissive temperature. H1299-p53A138V at 32C, ATP luminescence viability, 24 h. Potency, µM (series often up to 46.1 µM), for the others: at the top dose activity change, negative = cytotoxicity, hits mostly cytotoxic. 0.93% of 130,000 active. AID 924;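 note: 0% = DMSO and -100% = full killing by reference compound; nearly all actives have a fitted effect of over 55% in size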
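H1299-p53 A138V cells (temperature-sensitive p53) exposed 24 h to up to 46 uM compound at 32C, where p53 is wild-type in conformation. Viability read as ATP luminescence and normalised to DMSO and 100 uM tamoxifen. AC50 fitted with the Hill equation.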
IkB signaling = suppresses IkB signaling in ABC-DLBCL reporter cells; ABC-DLBCL IkBa-CBG/CBR dual luciferase ratio, 4 h; response scale: scaled: untreated 0%, proteasome inhibitor 100%; Potency, µM (top dose mostly 57.1 µM), without a hit: at the top dose IkBa stabilization activation; 0.04% of 110,000 active; AID 445; active = well fitted curve in the direction sought with a large enough effect in the signal ratio, not every such curve was filed as active; inconclusive = small, poorly fitted or top-dose-only effect, or a change in a side signal; the % refers to the signal ratio;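 note: the direction sought is a rising ratio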
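Luminescence ratio of IκBα-fused green versus native red beetle luciferase in OCI-Ly3 cells, 4 h post-doxycycline with compound; red signal alone, scaled from basal (0%) to zero light (-100%), flagged nonspecific or cytotoxic effects.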
The depositor's hits bear a star; ! = a repeat was not active; [ ] = dose if it differs, or a comment. Unless noted, calls come from the whole dose curve; as a rule, active = well fitted curve in the direction sought with a large enough effect; inconclusive = small, poorly fitted or top-dose-only effect, or another doubt; inactive = no such curve, though single readings can be large; an effect the other way counts as inactive or inconclusive. Potency is the fitted concentration of half-maximal effect.

O=C(Nc1ccc(N2CCCC2)cc1)c1cccc(F)c1 was read as CRE Fsk mod inconclusive, p53ts 39C kill 5.01µM*, Imprint erasure -84.8%, p53ts 32C kill 7.94µM* and IkB signaling inconclusive.
For O=C(Nc1ccc(N2CCCCC2)cc1)c1ccccc1 the results were p53ts 39C kill 12.6µM* and p53ts 32C kill 5.01µM*.
CCN(CC)c1nc(-c2ccc(C(C)(C)C)cc2)nc2ccccc12 was read as p53ts 39C kill 12.6µM*, Imprint erasure -10.6%[10.9 µM], p53ts 32C kill 12.6µM* and IkB signaling inconclusive.
`Cc1cccc(CCNC(=O)c2ccc3c(c2)nc2n3CCCCC2)c1` gave p53ts 39C kill 7.94µM*, Imprint erasure -6.9%[10.9 µM], p53ts 32C kill 12.6µM* and IkB signaling inconclusive.
`Cc1c(Cl)cccc1-c1ccc(C(=O)Nc2ccc3oc(-c4cccnc4)nc3c2)o1` gave p53ts 39C kill 29.6%, Imprint erasure -29.8%[10.9 µM], p53ts 32C kill -10.4% and IkB signaling 8.1%.
For CCCC[C@H](CC)CN=C(N)NC(N)=NCCCCCCN=C(N)NC(N)=NC[C@@H](CC)CCCC the results were CRE Fsk mod 2.4%[17.1 µM], p53ts 39C kill 12.6µM*, Imprint erasure -25.7%[16.8 µM], p53ts 32C kill -21.2%[20.6 µM] and IkB signaling 17.0%[25.6 µM].
Cc1ccc(NS(=O)(=O)c2ccc3nc(-c4ccccc4)[nH]c3c2)cc1Cl was read as p53ts 39C kill 12.6µM*, Imprint erasure -14.8%[10.9 µM], p53ts 32C kill inconclusive and IkB signaling inconclusive.
O=C(Nc1cccc(-c2nnc(-c3ccccc3)o2)c1)c1ccc(Br)o1 was read as CRE Fsk mod inconclusive, p53ts 39C kill 25.1µM*, Imprint erasure -22.6%, p53ts 32C kill inconclusive and IkB signaling inconclusive.
For O=c1c(-c2ccc3c(c2)OCCO3)coc2cc(O)cc(O)c12 the results were CRE Fsk mod 1.8%, p53ts 39C kill 7.94µM*, Imprint erasure -55.1%, p53ts 32C kill 12.6µM* and IkB signaling inconclusive.
Screening CC(=O)c1nc2ccccc2n1S(=O)(=O)c1ccc(C)cc1 returned CRE Fsk mod -5.6%, p53ts 39C kill 0.3%, Imprint erasure -15.5%, p53ts 32C kill 5.2% and IkB signaling inconclusive.
For CCOc1ccccc1NC1(c2ccccc2)C(=O)c2ccccc2C1=O the results were p53ts 39C kill -11.2%, Imprint erasure inconclusive, p53ts 32C kill 2.1% and IkB signaling -2.6%.
Screening Cc1nc2ccccc2c(=O)n1/N=C/c1cn(-c2ccccc2)nc1-c1cccs1 returned CRE Fsk mod 2.51µM*, p53ts 39C kill -26.3%, Imprint erasure 2.8%, p53ts 32C kill -17.7% and IkB signaling inconclusive.
`CN(Cc1ccccc1)c1ccc2cc(S(=O)(=O)N3CCCCC3)ccc2n1` gave p53ts 39C kill -6.9%, Imprint erasure -5.0%[10.9 µM], p53ts 32C kill -4.6% and IkB signaling 0.8%.
For Oc1ccc(Cc2nccc3cc(O)c(O)cc23)cc1O the results were CRE Fsk mod inconclusive, p53ts 39C kill 5.4%[9.22 µM], Imprint erasure 3.8%[10.9 µM], p53ts 32C kill 6.1%[9.22 µM] and IkB signaling 1.1%[11.4 µM].
COC(=O)c1[nH]c2c(c1C)C(=O)CC(c1cccs1)C2 (centres undefined) was read as CRE Fsk mod 3.98µM*, p53ts 39C kill 1.8%, Imprint erasure -17.9%, p53ts 32C kill 9.3% and IkB signaling 0.0%.
Oc1c(CN2CCCCC2)cc(Br)c2cccnc12 was read as CRE Fsk mod -13.6%, p53ts 39C kill 10µM*, Imprint erasure -26.9%, p53ts 32C kill -23.0% and IkB signaling inconclusive.
CNS(=O)(=O)c1ccc(NC(=O)c2cnn3c(C(F)F)cc(-c4ccccc4)nc23)cc1 was read as p53ts 39C kill 12.6µM*, Imprint erasure 5.5%[10.9 µM], p53ts 32C kill 6.4% and IkB signaling -1.0%.
CCc1nn2c(=O)cc(COC(=O)c3ccccc3NC(=O)C3CCCCC3)nc2s1 was read as p53ts 39C kill 8.8%, Imprint erasure -5.7%[10.9 µM], p53ts 32C kill -16.5% and IkB signaling inconclusive.
COc1nc(NCC(C)C)nc(Oc2ccc(=O)n(-c3ccccc3)n2)n1 was read as CRE Fsk mod 12.6µM*, p53ts 39C kill -5.7%, Imprint erasure -7.8%, p53ts 32C kill 3.4% and IkB signaling -3.2%.
Screening CCOC(=O)c1c(-c2cccs2)csc1NC(=O)COC(=O)c1c(C)noc1C returned CRE Fsk mod 2.51µM*, p53ts 39C kill -11.6%, Imprint erasure -4.5%, p53ts 32C kill 14.2% and IkB signaling inconclusive.
COc1ccc2[nH]c(=O)c(CN(Cc3nnnn3Cc3ccco3)C3CCCCC3)cc2c1 was read as CRE Fsk mod -3.4%, p53ts 39C kill -6.4%, Imprint erasure -12.0%, p53ts 32C kill -4.1% and IkB signaling 1.0%.
`Fc1cc(Br)ccc1Nc1c2c(nc3nc(-c4cccs4)nn13)CCCC2` gave p53ts 39C kill 12.1%, Imprint erasure 8.9%[10.9 µM], p53ts 32C kill 11.1% and IkB signaling 7.3%.
COCCCNC(=O)c1c(NC(=O)Cc2coc3c(C)c(C)ccc23)sc2c1CCCC2 was read as p53ts 39C kill -17.9%, Imprint erasure -13.8%[10.9 µM], p53ts 32C kill inconclusive and IkB signaling inconclusive.
`Cc1ccc(C)c(CN2C(=O)C(=O)c3ccccc32)c1` gave p53ts 39C kill -22.3%, Imprint erasure -21.6%[10.9 µM], p53ts 32C kill 15.4% and IkB signaling -0.1%.
`Cc1cc(NC(=O)c2ccc3c(c2)OCCO3)no1` gave CRE Fsk mod -2.7%, p53ts 39C kill 2µM*, Imprint erasure -87.6%, p53ts 32C kill 1.58µM* and IkB signaling 5.2%.
`Cc1ccc(/C=C/c2nc3ccccc3n2S(=O)(=O)c2cccc(Cl)c2)cc1` gave p53ts 39C kill 3.16µM*, Imprint erasure -83.9%[10.9 µM], p53ts 32C kill 3.16µM* and IkB signaling inconclusive.
For COc1ccc(NC(=O)CCS(=O)(=O)c2nc(-c3ccc4c(c3)OCO4)cc(C(F)(F)F)n2)cc1OC the results were p53ts 39C kill 32.6%, Imprint erasure -1.8%[10.9 µM], p53ts 32C kill inconclusive and IkB signaling inconclusive.
Screening Cc1c(/C=C(\C#N)C(=O)Nc2cccc(Cl)c2)c2ccccc2n1Cc1ccccc1 returned p53ts 39C kill 14.9%, Imprint erasure -14.3%[10.9 µM], p53ts 32C kill 13.4% and IkB signaling 31.6%.
For Cc1cc(C)cc(OCC(=O)Nc2ccc(-c3nc4ccccc4s3)cc2)c1 the results were p53ts 39C kill 13.2%, Imprint erasure -25.2%[10.9 µM], p53ts 32C kill -20.1% and IkB signaling -4.4%.
For COc1ccc2c(c1)c1c(c(=O)n(-c3cc(Cl)ccc3C)c(=O)n1Cc1ccc(F)cc1)n2C the results were p53ts 39C kill -29.4%, Imprint erasure 12.4%[10.9 µM], p53ts 32C kill 6.7% and IkB signaling -1.5%.
